Results: PubChem BioAssay
Active and inactive are the calls of the source.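 How the source made its calls, unless noted: active means compound raises insulin release from rat beta cells at 5 mM glucose, no numeric limit stated; inactive means the rest.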

What was measured:
[1] = stimulators of nuclear beta-catenin in C2C12, primary screen, imaging, WNT3A-conditioned medium, mouse C2C12, NPC library (AID 1117326; in the data active means nuclear beta-catenin stimulation mostly above about 4.2%, no sharp cut-off; inactive means mostly below about 10%; further: reference of the scale not given here); conditions: stronger effect = higher value
[2] = stimulators of insulin release from INS-1E, primary screen, cell-based, 5 mM glucose, NPC library (AID 1117329); conditions: rat INS-1E insulin secretion, at 10 µM, stronger effect = higher value; further: reference of the scale not given here
[3] = growth inhibition of GSK3B-pretreated HCT116 cells – cell-based, CellTiter-Glo, 0.2 to 20 µM (AID 1117336;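 active means compounds lowering colon cancer cell viability after pretreatment blocking the GSK3B kinase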); conditions: HCT116 viability after GSK3B inhibitor, at 20 µM, stronger effect = higher value
[4] = inhibition of endothelial tube formation, primary screen, imaging, VEGF stimulated, CD31 staining, tube area, NPC library (AID 1117340;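 active means compound that reduces growth-factor-driven endothelial tube area in a mixed cell culture, no cutoff stated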); conditions: VEGF-stimulated ADSC/ECFC co-culture, at 10 µM, stronger effect = higher value
[5] = glucagon-like peptide 1 release enhancers, primary assay, NCI-H716 cell line, NPC library (AID 1117341;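 active means compound raises GLP1 secretion from the human gut endocrine cells, with no numeric limit stated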; further: reference of the scale not given here); conditions: NCI-H716 cells, at 10 µM, stronger effect = higher value
[6] = HCT116 colon cancer cell growth inhibition, primary screen, CellTiter-Glo luminescence, NPC library (AID 1117342;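 active means compounds that lower survival of HCT116 colon cancer cells in the luminescence readout, no numeric limit stated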); conditions: at 20 µM (top of the series)
[7] = CellTiter-Glo luminescent readout of SW480 viability loss, NPC library primary (AID 1117343;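 active means compounds that lower viability of the colon cancer cells in the luminescence readout, with no numeric limit stated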); conditions: CellTiter-Glo luminescence; at 20 µM (top of the series)
[8] = decreased DLD-1 cellular survival, CellTiter-Glo luminescent readout, NPC compound collection, primary HTS (AID 1117346;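 active means compounds that lower survival of DLD-1 colon cancer cells in the luminescence readout, no cutoff given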); conditions: DLD-1 viability, CellTiter-Glo luminescence; at 20 µM (top of the series)

Row | Structure (SMILES) | nuclear beta-catenin stimulation ([1]; at 10 µM) | nuclear beta-catenin stimulation ([1]; stimulation, at 2 µM) [%] | insulin secretion stimulation [2] | viability decrease [3] | tube area decrease [4] | GLP1 secretion stimulation [5] | inhibition of viability [6] | viability decrease (inhibition) [7] | viability decrease (inhibition) [8]
1 | COC(=O)c1cc(Cl)ccc1OC | -0.1% (inactive) | -1.6 | 1.5% (inactive) | 1.2% (inactive) | -13.8% (inactive) | 2.6% (inactive) | 8.2% (inactive) | -4.7% (inactive) | 0.3% (inactive)
2 | CC(=O)c1cc2ccccc2s1 | 2.1% (inactive) | 1.1 | -1.3% (inactive) | 32.7% (inactive) | -3.8% (inactive) | 0.1% (inactive) | 31.2% (inactive) | 32.8% (inactive) | 26.6% (inactive)
3 | Nc1ncnc2c1ncn2CCOCP(=O)(O)O | -0.6% (inactive) | 0.1 | -2% (inactive) | -1.45% (inactive) | 11.2% (inactive) | 4% (inactive) | -1.5% (inactive) | 27.9% (inactive) | 6.8% (inactive)
4 | O=C(O)[C@@H]1CCCN1 | 0.9% (inactive) | 1.2 | 1.6% (inactive) | 2.9% (inactive) | -4% (inactive) | -1.7% (inactive) | 36.6% (inactive) | 42.8% (inactive) | 57.9% (active)
5 | COc1ccc2cc(C=O)ccc2c1 | 0.1% (inactive) | 0.2 | 0.95% (inactive) | 17.4% (inactive) | -8.2% (inactive) | -3.7% (inactive) | 16.4% (inactive) | 7% (inactive) | 5.8% (inactive)
6 | CC(C)=CCOc1ccc(/C=C/C(=O)c2ccc(OCC=C(C)C)cc2OCC(=O)O)cc1 | 10.1% (inactive) | -0.2 | 0.6% (inactive) | 99.2% (active) | 108% (active) | -0.1% (inactive) | 99.6% (active) | 102% (active) | 102% (active)
7 | Cc1c(C)c2c(c(C)c1OC(=O)c1cccnc1)CC[C@@](C)(CCC[C@H](C)CCC[C@H](C)CCCC(C)C)O2 | -0.1% (inactive) | -0.2 | -0.2% (inactive) | 13.1% (inactive) | -9.8% (inactive) | 5.5% (inactive) | -2.9% (inactive) | -20.2% (inactive) | -13.8% (inactive)
8 | CC(C)=CCC1C(=O)N(c2ccccc2)N(c2ccccc2)C1=O | -0.3% (inactive) | 0.3 | -1.2% (inactive) | 45.1% (inactive) | 8.8% (inactive) | -1.5% (inactive) | -4.6% (inactive) | 78.1% (active) | 26.2% (inactive)
9 | CCCCC(=O)O[C@H]1CC[C@H]2[C@@H]3CCc4cc(O)ccc4[C@@H]3CC[C@]12C | -0.4% (inactive) | -0.3 | 1.2% (inactive) | 99.1% (active) | 108% (active) | -4.2% (inactive) | 91.3% (active) | 103% (active) | 74.4% (active)
10 | CC(C)(C)C(=O)NCCCC(=O)O | -1.1% (inactive) | 2.4 | 2.7% (inactive) | -7.9% (inactive) | 2% (inactive) | -3.9% (inactive) | -1.1% (inactive) | -0.2% (inactive) | -16.7% (inactive)
11 | CC(C)C(=O)Nc1cccc(C2CN3CCSC3=N2)c1 (centres undefined) | 1.5% (inactive) | 1.8 | -0.5% (inactive) | -30.9% (inactive) | -4.2% (inactive) | 5% (inactive) | 4.17% (inactive) | 13% (inactive) | -14.4% (inactive)
12 | O=c1[nH]sc2cc(Cl)ccc12 | 15.5% (inactive) | 7.8 | -2.7% (inactive) | 58.1% (active) | 89.7% (active) | 45% (active) | 20.5% (inactive) | 157% (active) | 63.5% (active)
13 | C=C1C(=C/C=C2\CCC[C@]3(C)[C@@H]([C@H](C)/C=C/[C@@H](O)C4CC4)CC[C@@H]23)C[C@@H](O)C[C@@H]1O | 2.6% (inactive) | 4.1 | 4.15% (inactive) | 103% (active) | 19.7% (inactive) | 3.9% (inactive) | 82% (active) | 111% (active) | 92.9% (active)
14 | COC1=C(OC)C(=O)C(CC=C(C)CCC=C(C)CCC=C(C)CCC=C(C)CCC=C(C)CCC=C(C)CCC=C(C)CCC=C(C)CCC=C(C)CCC=C(C)C)=C(C)C1=O | 0.8% (inactive) | 1.2 | 3.9% (inactive) | 13.5% (inactive) | -5.2% (inactive) | 1.9% (inactive) | 4.6% (inactive) | -7.3% (inactive) | 1.9% (inactive)
15 | Cc1oc(-c2ccccc2)nc1CCC(=O)c1ccc(CC2SC(=O)NC2=O)cc1 (centres undefined) | 3.2% (inactive) | -0.4 | 3.5% (inactive) | 97.3% (active) | 9.6% (inactive) | 12.7% (inactive) | 95.4% (active) | 120% (active) | 96.5% (active)
16 | CC(C)CCC[C@@H](C)[C@H]1CC[C@H]2[C@@H]3CC[C@H]4C[C@@H](O)CC[C@]4(C)[C@@H]3CC[C@]12C | 0% (inactive) | 0.5 | 1.1% (inactive) | 1.6% (inactive) | -1.6% (inactive) | -1.9% (inactive) | -2.8% (inactive) | -7.2% (inactive) | -8.7% (inactive)
